The term AC50 denotes the midpoint of the concentration-response curve, whichever way the signal moves.

Results on three compounds are retold here after PubChem BioAssay (EPA / NIEHS).

Inconclusive results are not listed. Active and inactive are the calls of the source. Rule for the calls, unless noted: active = hit-call score of the fitted dose curve at least 0.9, where 1 is the maximum; inactive = score below 0.9.

Read-out in experiment [1]: Phosphatase and tensin (PTEN), PTEN (gene 5728)
The experiment can be described thus: LTEA_HepaRG_PTEN: Life Technologies and Expression Analysis (LTEA) Assay for Phosphatase and tensin (PTEN) using HepaRG (AID 2283523). As to conditions: mRNA level, 48 h; actives raise or lower the signal. A digest of the protocol:
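Read-out: TaqMan qRT-PCR of PTEN transcript, normalized to three housekeeping genes, fitted in both directions against 0.5% DMSO. Differentiated human HepaRG cultures received chemicals for 48 h, eight-point half-log series topping at 100 uM.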

Read-out in experiment [2]: solute carrier (SLC22A1), SLC22A1 (gene 6580)
The experiment can be described thus: LTEA_HepaRG_SLC22A1: Life Technologies and Expression Analysis (LTEA) Assay for solute carrier (SLC22A1) using HepaRG (AID 2283524). As to conditions: mRNA level, 48 h; actives raise or lower the signal. A digest of the protocol:
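Transcript level of SLC22A1 quantified by qRT-PCR (normalized to three housekeeping genes) after 48 h chemical exposure of HepaRG cells, eight concentrations up to 100 µM, half-log steps, 0.5% DMSO vehicle. Gain or loss relative to DMSO fitted bidirectionally.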

Read-out in experiment [3]: Pyruvate Dehydrogenase Kinase 4 (PDK4), PDK4 (gene 5166)
Kind of experiment: LTEA_HepaRG_PDK4: Life Technologies and Expression Analysis (LTEA) Assay for Pyruvate Dehydrogenase Kinase 4 (PDK4) using HepaRG (AID 2283525). As to conditions: mRNA level, 48 h; actives raise or lower the signal. Put shortly:
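Readout is qRT-PCR of PDK4 transcript, normalized to three housekeeping genes, with bidirectional fitting against 0.5% DMSO vehicle. Differentiated HepaRG cells were treated 48 h in serum-free induction medium, duplicate wells, eight-point half-log series topping at 100 uM.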

Read-out in experiment [4]: NAD(P)H dehydrogenase [quinone] 1 (NQO1), NQO1 (gene 1728)
The experiment can be described thus: LTEA_HepaRG_NQO1: Life Technologies and Expression Analysis (LTEA) Assay for NAD(P)H dehydrogenase [quinone] 1 (NQO1) using HepaRG (AID 2283526). As to conditions: mRNA level, 48 h; actives raise or lower the signal. A digest of the protocol: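 qRT-PCR read-out (Fluidigm TaqMan), normalized to three housekeeping genes, after 48 h chemical exposure of HepaRG cells. Concentrations: eight points, top 100 uM, half-log steps, 0.5% DMSO vehicle. Gain or loss of signal fitted relative to DMSO.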

Read-out in experiment [5]: Nuclear factor erythroid 2-related factor 2 (Homo sapiens) (UniProt Q16236)
The experiment can be described thus: LTEA_HepaRG_NFE2L2: Life Technologies and Expression Analysis (LTEA) Assay for Nuclear factor erythroid 2-related factor 2 (NFE2L2) Transcription Factor using HepaRG (AID 2283527). As to conditions: mRNA level, 48 h; actives raise or lower the signal. Put shortly: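 NFE2L2 transcript level was read by qRT-PCR (housekeeping ACTB/GAPDH/POLR2A normalisation) after 48 h chemical treatment of HepaRG in serum-free induction medium. Duplicate 8-point half-log curves, top 100 uM, 0.5% DMSO vehicle; up- or down-regulation fitted against vehicle.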

Read-out in experiment [6]: succinate dehydrogenase complex iron sulfur subunit B (SDHB), SDHB (gene 6390)
The experiment can be described thus: LTEA_HepaRG_SDHB: Life Technologies and Expression Analysis (LTEA) Assay for succinate dehydrogenase complex iron sulfur subunit B (SDHB) using HepaRG (AID 2283528). As to conditions: mRNA level, 48 h; actives raise or lower the signal. A digest of the protocol:
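Readout is SDHB transcript level by qRT-PCR, normalised to three housekeeping genes and fitted bidirectionally against 0.5% DMSO vehicle. Human HepaRG cells were treated for 48 h at up to 100 uM.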

Read-out in experiment [7]: Signal transducer and activator of transcription 3 (Homo sapiens) (UniProt P40763)
The experiment can be described thus: LTEA_HepaRG_STAT3: Life Technologies and Expression Analysis (LTEA) Assay for Signal transducer and activator of transcription (STAT3) using HepaRG (AID 2283529). As to conditions: mRNA level, 48 h; actives raise or lower the signal. A digest of the protocol: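 STAT3 transcript quantified by qRT-PCR against three housekeeping genes (ACTB, GAPDH, POLR2A), fitted both directions relative to DMSO. HepaRG cultures exposed 48 h to eight half-log concentrations, top 100 uM, 0.5% DMSO, serum-free induction medium.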

Read-out in experiment [8]: solute carrier (SLCO1B1), SLCO1B1 (gene 10599)
The experiment can be described thus: LTEA_HepaRG_SLCO1B1: Life Technologies and Expression Analysis (LTEA) Assay for solute carrier (SLCO1B1) using HepaRG (AID 2283530). As to conditions: mRNA level, 48 h; actives raise or lower the signal. Put shortly: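 Human HepaRG cultures treated for 48 h with an eight-concentration half-log series topping at 100 uM; SLCO1B1 measured by qRT-PCR and fitted bidirectionally relative to DMSO.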

Read-out in experiment [9]: sulfotransferase 2A1 (SULT2A1), SULT2A1 (gene 6822)
The experiment can be described thus: LTEA_HepaRG_SULT2A1: Life Technologies and Expression Analysis (LTEA) Assay for sulfotransferase 2A1 (SULT2A1) using HepaRG (AID 2283531). As to conditions: mRNA level, 48 h; actives raise or lower the signal. Put shortly:
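Gene-expression endpoint in a human liver cell line: SULT2A1 mRNA change after 48 h chemical treatment, curves fitted in both directions relative to 0.5% DMSO vehicle. Concentrations spanned eight half-log steps from 100 uM.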

Read-out in experiment [10]: Transforming Growth Factor (TGFA), TGFA (gene 7039)
The experiment can be described thus: LTEA_HepaRG_TGFA: Life Technologies and Expression Analysis (LTEA) Assay for Transforming Growth Factor (TGFA) using HepaRG (AID 2283532). As to conditions: mRNA level, 48 h; actives raise or lower the signal. Put shortly:
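TGFA transcript quantified by qRT-PCR (Fluidigm arrays) against three housekeeping genes, after 48 hours chemical treatment of HepaRG cells. Top concentration 100 uM with half-log dilutions, 8 points, duplicates, 0.5% DMSO.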

Read-out in experiment [11]: Transforming Growth Factor (TGFB1), TGFB1 (gene 7040)
Kind of experiment: LTEA_HepaRG_TGFB1: Life Technologies and Expression Analysis (LTEA) Assay for Transforming Growth Factor (TGFB1) Transporter using HepaRG (AID 2283533). As to conditions: mRNA level, 48 h; actives raise or lower the signal. Put shortly: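 Eight-point concentration-response (max 100 uM, half-log) in HepaRG under serum-free induction conditions, 48 h. TGFB1 mRNA by qRT-PCR, housekeeping-normalized.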

Read-out in a further experiment: TIMP1, TIMP1 (gene 7076)
The experiment can be described thus: LTEA_HepaRG_TIMP1: Life Technologies and Expression Analysis (LTEA) Assay for TIMP1 using HepaRG (AID 2283534). As to conditions: mRNA level, 48 h; actives raise or lower the signal. A digest of the protocol: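 TIMP1 induction or repression in HepaRG cells after 48 h chemical exposure (eight concentrations, highest 100 uM), assessed by normalized qRT-PCR with bidirectional fitting to DMSO controls.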

Read-out in experiment [12]: Tumor necrosis factor receptor 1 (TNFRSF1A), TNFRSF1A (gene 7132)
The experiment can be described thus: LTEA_HepaRG_TNFRSF1A: Life Technologies and Expression Analysis (LTEA) Assay for Tumor necrosis factor receptor 1 (TNFRSF1A) using HepaRG (AID 2283535). As to conditions: mRNA level, 48 h; actives raise or lower the signal. A digest of the protocol:
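Assay uses 48 h chemical treatment of differentiated HepaRG monolayers, tested in duplicate at eight concentrations from 100 uM downward in 0.5% DMSO. mRNA is normalized to ACTB, GAPDH and POLR2A, with induction or suppression fitted relative to vehicle.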

Read-out in experiment [13]: Thyroid Hormone Responsive (THRSP), THRSP (gene 7069)
The experiment can be described thus: LTEA_HepaRG_THRSP: Life Technologies and Expression Analysis (LTEA) Assay for Thyroid Hormone Responsive (THRSP) using HepaRG (AID 2283536). As to conditions: mRNA level, 48 h; actives raise or lower the signal. Put shortly: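 THRSP transcript quantified by Fluidigm qRT-PCR against three housekeeping genes after 48 h chemical exposure of HepaRG cells in serum-free induction medium; eight-point half-log series, top 100 uM, 0.5% DMSO vehicle, duplicate wells.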

Read-out in experiment [14]: Cellular tumor antigen p53 (Homo sapiens) (UniProt P04637)
The experiment can be described thus: LTEA_HepaRG_TP53: Life Technologies and Expression Analysis (LTEA) Assay for Tumor Protein P53 (TP53) using HepaRG (AID 2283537). As to conditions: mRNA level, 48 h; actives raise or lower the signal. A digest of the protocol:
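Read-out is TP53 transcript level by microfluidic qRT-PCR, normalised to three housekeeping genes and fitted bidirectionally against DMSO. Human HepaRG cells received compounds for 48 h, highest concentration 100 uM.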

Read-out in experiment [15]: UDP glucuronosyltransferase (UGT1A1), UGT1A1 (gene 54658)
The experiment can be described thus: LTEA_HepaRG_UGT1A1: Life Technologies and Expression Analysis (LTEA) Assay for UDP glucuronosyltransferase (UGT1A1) using HepaRG (AID 2283538). As to conditions: mRNA level, 48 h; actives raise or lower the signal. A digest of the protocol:
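HepaRG, 48 h chemical exposure (top 100 uM, half-log 8-pt, 0.5% DMSO vehicle), duplicate wells; qRT-PCR (TaqMan, Fluidigm array) for UGT1A1 mRNA, housekeeping-normalized; bidirectional curve fit vs DMSO baseline.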

Read-out in experiment [16]: UDP glucuronosyltransferase (UGT1A6), UGT1A6 (gene 54578)
The experiment can be described thus: LTEA_HepaRG_UGT1A6: Life Technologies and Expression Analysis (LTEA) Assay for UDP glucuronosyltransferase (UGT1A6) using HepaRG (AID 2283539). As to conditions: mRNA level, 48 h; actives raise or lower the signal. Put shortly: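 Measures mRNA change in HepaRG hepatic cells exposed 48 h to chemicals (eight-point, maximum 100 uM, 0.5% DMSO vehicle) in serum-free induction medium. Expression normalized to endogenous controls; DMSO served as negative control and baseline.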

Read-out in experiment [17]: X-box binding protein 1 (XBP1), XBP1 (gene 7494)
The experiment can be described thus: LTEA_HepaRG_XBP1: Life Technologies and Expression Analysis (LTEA) Assay for X-box binding protein 1 (XBP1) using HepaRG (AID 2283540). As to conditions: mRNA level, 48 h; actives raise or lower the signal. A digest of the protocol: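 Eight concentrations (half-log, highest 100 uM, 0.5% DMSO) tested in duplicate on HepaRG cells over 48 h in serum-free induction medium; qRT-PCR of XBP1 normalised to ACTB, GAPDH, POLR2A.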

Experiment [18] is described as follows: LTEA_HepaRG_LDH_cytotoxicity: Cytotoxicity Assessment in the Life Technologies and Expression Analysis (LTEA) Assay (AID 2283563; active = hit-call score of the fitted dose curve at least 0.9, where 1 is the maximum). Put shortly:
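Spent-medium LDH after 48 h chemical exposure of HepaRG cells in serum-free induction medium; eight concentrations, half-log dilutions from 100 uM, duplicate wells, fitted upward relative to 0.5% DMSO.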

Experiment [19] is described as follows: ATG_XTT_Cytotoxicity: Cytotoxicity Assessment in the Attagene TRANS-FACTORIAL HepG2 Assay (AID 2283584; active = hit-call score of the fitted dose curve at least 0.9, where 1 is the maximum). Put shortly:
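24 h chemical exposure of reporter-transfected HepG2; XTT signal loss vs DMSO indicates cytotoxicity.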

Cellular tumor antigen p53 (Homo sapiens), sequence (P04637 whole entry, looked up): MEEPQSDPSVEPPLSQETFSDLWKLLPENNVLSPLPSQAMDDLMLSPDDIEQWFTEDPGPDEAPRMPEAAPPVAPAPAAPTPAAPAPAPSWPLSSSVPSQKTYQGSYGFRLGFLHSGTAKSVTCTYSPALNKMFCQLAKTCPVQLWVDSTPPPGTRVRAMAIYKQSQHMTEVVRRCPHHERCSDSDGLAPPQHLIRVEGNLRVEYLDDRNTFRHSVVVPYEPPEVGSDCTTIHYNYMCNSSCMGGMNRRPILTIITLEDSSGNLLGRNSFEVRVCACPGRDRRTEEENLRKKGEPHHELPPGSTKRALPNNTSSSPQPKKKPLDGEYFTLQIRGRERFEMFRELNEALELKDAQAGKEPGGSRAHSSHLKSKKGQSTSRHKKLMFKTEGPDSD
Signal transducer and activator of transcription 3 (Homo sapiens), sequence (P40763 whole entry, looked up): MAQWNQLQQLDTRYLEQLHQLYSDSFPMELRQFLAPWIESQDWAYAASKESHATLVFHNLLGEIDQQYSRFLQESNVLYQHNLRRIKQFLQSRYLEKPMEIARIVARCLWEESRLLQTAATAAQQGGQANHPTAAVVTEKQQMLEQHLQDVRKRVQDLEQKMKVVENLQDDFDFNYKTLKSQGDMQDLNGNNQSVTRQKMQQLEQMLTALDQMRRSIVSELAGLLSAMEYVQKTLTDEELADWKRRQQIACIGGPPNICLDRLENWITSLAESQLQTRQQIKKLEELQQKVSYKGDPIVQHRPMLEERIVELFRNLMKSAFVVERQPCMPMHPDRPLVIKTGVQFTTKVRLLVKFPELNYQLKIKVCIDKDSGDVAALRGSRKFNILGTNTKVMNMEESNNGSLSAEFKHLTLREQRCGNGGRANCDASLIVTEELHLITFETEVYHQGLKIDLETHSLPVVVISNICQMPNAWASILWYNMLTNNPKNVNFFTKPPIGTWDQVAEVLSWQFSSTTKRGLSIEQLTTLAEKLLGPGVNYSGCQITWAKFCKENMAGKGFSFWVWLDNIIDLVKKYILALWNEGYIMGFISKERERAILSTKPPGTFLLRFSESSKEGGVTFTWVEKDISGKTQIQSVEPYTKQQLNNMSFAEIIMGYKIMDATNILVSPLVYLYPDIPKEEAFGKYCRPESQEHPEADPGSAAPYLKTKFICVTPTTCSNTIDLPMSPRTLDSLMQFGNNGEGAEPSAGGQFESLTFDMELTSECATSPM
Nuclear factor erythroid 2-related factor 2 (Homo sapiens), sequence (Q16236 whole entry, looked up): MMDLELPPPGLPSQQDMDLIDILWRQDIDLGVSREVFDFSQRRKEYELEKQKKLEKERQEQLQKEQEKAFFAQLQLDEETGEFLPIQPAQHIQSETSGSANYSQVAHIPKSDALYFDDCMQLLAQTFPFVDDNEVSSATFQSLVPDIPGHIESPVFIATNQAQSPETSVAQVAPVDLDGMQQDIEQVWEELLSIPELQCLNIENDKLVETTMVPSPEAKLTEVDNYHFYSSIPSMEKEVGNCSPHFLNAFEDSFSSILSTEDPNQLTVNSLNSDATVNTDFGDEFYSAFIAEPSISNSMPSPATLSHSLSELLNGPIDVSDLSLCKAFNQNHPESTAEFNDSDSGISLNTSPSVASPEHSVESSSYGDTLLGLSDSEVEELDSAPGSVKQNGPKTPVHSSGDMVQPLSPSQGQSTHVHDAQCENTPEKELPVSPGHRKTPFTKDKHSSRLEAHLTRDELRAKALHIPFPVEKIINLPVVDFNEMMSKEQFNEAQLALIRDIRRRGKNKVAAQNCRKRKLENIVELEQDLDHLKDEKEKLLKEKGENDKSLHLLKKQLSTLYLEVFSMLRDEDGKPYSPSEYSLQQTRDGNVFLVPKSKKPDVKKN

Regarding `CCCC(=O)OCC`, the result in experiment [1], in experiment [2], in [3], in experiment [4], in experiment [5] and in experiment [6] was inactive. In addition, the outcome in experiment [7] is “inactive”; in experiment [8], “inactive”; in experiment [9] it was “inactive”; in experiment [10], “inactive”; in experiment [11], “inactive”; in the experiment with TIMP1, TIMP1 (gene 7076), “inactive”. Moreover, the call in experiment [12], in [13], in experiment [14], in experiment [15], in [16] and in experiment [17] was inactive. Further, the compound was classed as inactive in experiment [18].
With `CC(C)(O)c1coc(S(=O)(=O)NC(=O)Nc2c3c(cc4c2CCC4)CCC3)c1`, the compound was called inactive in [1], in [2], in experiment [3], in experiment [4], in [5] and in [6]. For the same compound, the outcome in [7] is “inactive”; in experiment [8], “inactive”; in [9], “inactive”; in experiment [10] it was “inactive”; in experiment [11], “inactive”; with TIMP1, TIMP1 (gene 7076), “inactive”. Also, the call in [12], in experiment [13], in experiment [14], in [16] and in [18] was inactive. For the same compound, the AC50 in experiment [15] is 21.5 µM (active).
On to `Clc1nc(Cl)c(Cl)c(Cl)c1Cl`, for which the result in experiment [1], in experiment [2], in experiment [3], in experiment [5], in experiment [6] and in experiment [7] was inactive. Also, the outcome in experiment [8] is “inactive”; in experiment [9], “inactive”; in experiment [10], “inactive”; in [11], “inactive”; in the experiment with TIMP1, TIMP1 (gene 7076), “inactive”; in experiment [12], “inactive”. The compound was called inactive in experiment [13], in experiment [14], in [15], in experiment [16], in experiment [17] and in experiment [18]. Further, the outcome in [19] was inactive.
